HEK cytotox: cytotoxic compounds in HEK 293 cells; HEK 293 viability, ATP luminescence (CellTiter-Glo), 48-72 h; Potency, µM (highest dose often 115 µM), usual class: inhibitors; 94,000 tested, 6.6% active; AID 1345083; note: nearly all actives have a fitted effect of over 60% in size
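HEK 293 cells seeded at 250 cells/well were exposed to compound for 48 or 72 hr at 37 degree Celsius. Viability taken as ATP content by CellTiter-Glo luminescence.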
SNCA expr inhib: reduces expression of the alpha-synuclein gene; AID 1671194; HEK-293 SNCA-luciferase knock-in, luminescence, 24 h; 140,000 tested, 0.17% active; Potency, µM (top dose mostly 57.2 µM), hits mostly inhibitors; note: nearly all actives have a fitted effect of over 45% in size
NPR1 antag: human Npr1 receptor antagonism; HEK293 hNpr1 GloSensor cGMP, ANP-stimulated luminescence; P16066; Potency, µM (top dose mostly 46.3 µM), most hits filed as inhibitors; 76,000 tested, 1.6% active; calls by dose curve; note: nearly all actives have a fitted effect of over 60% in size
Target sequence (P16066 whole entry, looked up): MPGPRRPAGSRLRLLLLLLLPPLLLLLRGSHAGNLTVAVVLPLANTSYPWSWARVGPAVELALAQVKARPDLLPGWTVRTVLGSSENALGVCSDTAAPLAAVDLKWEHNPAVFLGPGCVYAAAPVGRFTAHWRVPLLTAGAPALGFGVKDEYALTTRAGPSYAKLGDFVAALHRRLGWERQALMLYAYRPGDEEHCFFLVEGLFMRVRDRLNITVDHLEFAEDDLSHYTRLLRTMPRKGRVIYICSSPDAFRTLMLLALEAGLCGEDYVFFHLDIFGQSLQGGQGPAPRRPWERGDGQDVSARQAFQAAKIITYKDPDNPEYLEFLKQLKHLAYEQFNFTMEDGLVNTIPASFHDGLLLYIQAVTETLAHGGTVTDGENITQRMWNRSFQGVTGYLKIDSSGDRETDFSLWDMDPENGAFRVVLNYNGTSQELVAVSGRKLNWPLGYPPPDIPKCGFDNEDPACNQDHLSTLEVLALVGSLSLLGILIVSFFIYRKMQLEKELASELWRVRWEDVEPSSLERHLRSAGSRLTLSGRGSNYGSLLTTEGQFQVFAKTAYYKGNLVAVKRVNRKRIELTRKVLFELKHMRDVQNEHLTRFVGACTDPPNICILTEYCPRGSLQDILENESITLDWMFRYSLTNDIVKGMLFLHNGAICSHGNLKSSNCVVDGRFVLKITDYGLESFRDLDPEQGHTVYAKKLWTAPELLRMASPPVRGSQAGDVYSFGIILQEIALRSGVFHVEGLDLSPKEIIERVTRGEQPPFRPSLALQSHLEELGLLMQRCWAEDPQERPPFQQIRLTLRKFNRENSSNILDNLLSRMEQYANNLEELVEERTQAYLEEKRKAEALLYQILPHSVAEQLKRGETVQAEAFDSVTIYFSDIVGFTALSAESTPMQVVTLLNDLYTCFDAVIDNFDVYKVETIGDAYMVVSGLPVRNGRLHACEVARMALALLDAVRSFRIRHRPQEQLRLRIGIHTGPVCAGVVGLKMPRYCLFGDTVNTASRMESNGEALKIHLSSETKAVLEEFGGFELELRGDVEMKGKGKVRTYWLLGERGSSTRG
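Compound pre-incubated 30 min at room temperature on GloSensor-loaded HEK293 cells stably carrying hNpr1 and the pGS-40F cGMP biosensor. Stimulation uses hNppA at 0.1 nM final; luminescence is taken at baseline and 20 min post-agonist.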
Luciferase inh: blocks purified firefly luciferase enzyme activity; P08659; purified P. pyralis luciferase, luminescence, biochemical; Potency, µM (doses to about 115 µM), most hits filed as inhibitors; 76,000 tested, 2.5% active; AID 1347043; note: nearly all actives have a fitted effect of over 65% in size
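Biochemical qHTS: compound (6-point titration) added to 10uM D-luciferin plus 10uM ATP in Tris acetate pH 7.5 buffer with Mg, Tween-20 and BSA, then purified enzyme at 10nM; light output imaged.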
SNCA viab count: cell viability loss counter-screen | 150,000 tested, 0.12% active | HEK-293-SNCA-luc viability, GF-AFC fluorescence, 24 h | Potency, µM (top dose mostly 57.1 µM), hits mostly cytotoxic; note: nearly all actives have a fitted effect of over 30% in size
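HEK-293-SNCA-luc cells (1500/well) plated 24 h, then exposed 24 h to a dilution series; GF-AFC added 30 min at 37C, fluorescence 405/540 nm; normalised to medium-only and DMSO wells, Hill fit.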
NIH3T3 tox: kills NIH 3T3 cells. NIH 3T3 viability, CellTiter-Glo ATP luminescence, 48-72 h. Potency, µM (series often up to 96.7 µM), most hits filed as inhibitors. 94,000 tested, 4.3% active. AID 1345082; note: nearly all actives have a fitted effect of over 55% in size
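Viability of NIH 3T3 cells after 48 or 72 hr compound treatment at 37 °C was assessed by CellTiter-Glo, with luminescence imaged following a 10 min room-temperature step.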
Numbers stand for hits; . = inactive; ? = inconclusive; / = not tested or not shown; [ ] = dose if it differs, or a comment. Hits are enriched below; roughly 7.4% of the tested compounds scored in any of these assays. Unless noted, calls come from the whole dose curve; as a rule, active = well fitted curve in the direction sought with a large enough effect; inconclusive = small, poorly fitted or top-dose-only effect, or another doubt; inactive = no such curve, though single readings can be large; an effect the other way counts as inactive or inconclusive.

SMILES | HEK cytotox | SNCA expr inhib | NPR1 antag | Luciferase inh | SNCA viab count | NIH3T3 tox
CN(C)c1ccc(-n2cnc3cccnc32)cc1 | ? | . | . | 35.5µM | . | ?
O=C(Nc1cc(-c2ccncc2)nn1-c1ccccc1)c1cccc(Br)c1 | ? | . | / | / | . | 32µM
COc1cccc(CN2CC(Oc3ccccc3C(=O)NC3CC3)C2)c1 | ? | . | . | . | . | .
O=C(Cc1c[nH]c2ncc(-c3ccccc3)cc12)NCCc1ccccc1 | ? | . | ? | . | . | ?
O=C(NCCc1ccc(F)cc1)C1CCCCN1Cc1ccc(-c2ccsc2)cc1 (stereo not given) | 35µM | . | / | / | . | 32µM
CCN1CCN(C(=O)C2CCCN(c3ccnc4ccnn34)C2)CC1 (stereo not given) | . | . | / | / | . | .
COc1cccc(-c2nccc3c(=O)cc(N(C)C)oc23)c1 | . | . | . | . | . | 71µM
Cc1ccc(C(=O)N2CCc3[nH]nc(C(=O)NCCCc4ccccc4)c3C2)cc1F | ? | ? | / | / | . | ?
CC(C)CN1C(=O)CO[C@H](c2ccc(NC(=O)c3ccccc3)cc2)[C@H]1CO | 100µM | . | . | . | . | ?
COc1ccc(Nc2ccnc(N3CCCC3C(=O)NCc3ccc(C(F)(F)F)cc3)n2)cc1 (stereo not given) | ? | . | / | / | .[12.5 µM] | .
COc1ccc(-c2c(C(=O)N3CCOCC3)nc3sccn23)cc1 | . | . | / | / | . | .
COc1cccc(-c2cccc(C(=O)N3CCN(C(=O)C4CC4)CC3)c2)c1 | ? | . | / | / | .[12.5 µM] | .
COc1cc(-n2cnc3cc(-c4ccc(Cl)cc4)sc3c2=O)ccc1OCCN1CCCC1 | / | / | / | / | 11.9µM | /
CCCCN1CCCc2cc(CN(CCCN3CCOCC3)C(=O)Nc3ccc(OCC)cc3)ccc21 | / | ? | / | / | . | /
C=CCO[C@@H]1C[C@H]2C(=O)Nc3ccc(-c4ccccc4)cc3C(=O)N2C1 | ? | . | . | . | . | ?
COc1ccc(-c2cnc3[nH]cc(CC(=O)Nc4ccncc4)c3c2)cc1 | ? | . | ? | . | . | 31.6µM
Cc1noc(C)c1-c1cc(-c2ccc([S+](C)(=O)[O-])cc2)cn2cncc12 | ? | . | . | . | . | ?
COc1ccc(-c2cc(NCCO)nc3[nH]ccc23)cc1C(F)(F)F | 40µM | . | . | . | . | 40µM
COc1ccccc1CN1CC[C@H](c2nc3ccc(C(F)(F)F)cc3[nH]2)C1 | 31.6µM | ? | . | . | . | 28.2µM
COc1ccc(C(=O)N2CCC3(CC2)N=C(c2ccccc2)NO3)cc1OC | . | . | . | . | . | .
O=C(NCc1nnc2c(-c3nc(C4CC4)no3)cccn12)c1nccc2ccccc12 | ? | . | . | . | . | 45µM
c1ccc(CN2CCNc3cnc(-c4ccc(N5CCOCC5)cc4)cc3C2)cc1 | 50µM | ? | 28µM | 20µM | ? | ?
O=C(NCCOc1ccccc1)c1nc2c(o1)CCN(Cc1c(F)cccc1F)CC2 | ? | . | . | . | . | ?
O=C(c1ccoc1)N1CCCN(CCc2ccccc2)c2ccccc21 | ? | . | . | . | . | ?
COc1ccc(Cn2c(=O)c(C(=O)N3CCN(C(=O)C4CC4)CC3)nc3cccnc32)cc1 | . | / | / | / | / | .
SMILES | HEK cytotox | SNCA expr inhib | NPR1 antag | Luciferase inh | SNCA viab count | NIH3T3 tox
CC(=O)N1CCN(c2nc(-c3c(C)noc3C)cc3cc(C(C)C)oc23)CC1 | ? | . | . | . | . | 50µM
COc1ccc(C(=O)Nc2ccc([C@H]3OCC(=O)N(Cc4nccn4C)[C@@H]3CO)cc2)cc1 | . | . | . | 39.8µM | . | .
Cc1cccc(CN2CCNc3cc(-c4ccnc(C)c4)ncc3C2)c1 | 39.8µM | . | . | ? | ? | ?
CCOc1ccc(CC(=O)Nc2cccn3nc(C)nc23)cc1 | . | . | . | . | . | .
CC1(C)[C@H](Cc2cc(COc3ccccc3)on2)C[C@@H]1NC(=O)C1CCC1 | 35.5µM | . | ? | . | . | ?
COc1cccc2c1C(=O)c1c(O)c3c(c(O)c1C2=O)C[C@@](O)(C(C)=O)C[C@H]3O[C@H]1C[C@H](N)[C@H](O)[C@H](C)O1 | / | 0.24µM | / | / | ? | /
C[C@@H](N)C(=O)N1CCC(C(=O)Nc2cccc(-c3cccc(Cl)c3)c2)CC1 | 40µM | . | . | . | . | 28µM
CC(C)S(=O)(=O)NCC1CN(CC2CC2)CC12CCCCC2 (stereo not given) | . | . | / | / | . | .
CC(=O)Nc1ccc(CN2CCC3(CC2)CC(c2cccnc2)=NO3)cc1 | . | ? | . | . | . | .
C/C(=N\N=C(N)N)c1cc(NC(=O)CCCCCCCCC(=O)Nc2cc(/C(C)=N/N=C(N)N)cc(/C(C)=N/N=C(N)N)c2)cc(/C(C)=N/N=C(N)N)c1 | / | / | / | / | . | /
O=C(c1ccc(Cl)cc1)N1CC2(CCCN(Cc3ccc(Cl)cc3)C2)Cc2ccccc21 (stereo not given) | ? | . | / | / | . | 32µM
C=CCO[C@@H]1CCN2C(=O)c3cc(-c4ccc(F)cc4F)ccc3NC(=O)[C@H]12 | 112µM | . | . | . | . | .
CCc1ccc(-c2cn3nc(CC)sc3n2)cc1 | / | ? | / | / | . | /
CNC(=O)c1ccc(CC2CCN(C(C)=O)CC2)cc1 | . | . | . | . | . | .
Cc1cccc(NC(=O)CSc2nc3ccc(NC(=O)COc4ccccc4F)cc3s2)c1 | / | . | / | / | . | /
CN1CCCN(C(=O)C2CCCC2)c2ccccc21 | 89µM | . | . | . | . | ?
CC1(C)OC2=C(C(=O)c3ccccc3C2=O)[C@H](NCc2ccccc2)[C@H]1O | / | 12µM | / | / | 14µM | /
CC(=O)N1CCC(C(=O)N2CCCC2c2nc3ccncc3[nH]2)CC1 (stereo not given) | . | . | / | / | . | .
COc1ccc(-c2nc(-c3c(C)noc3C)cc3c2cc(C)n3CCN(C)C)cn1 | 79µM | . | . | . | . | ?
COC(=O)CNC(=O)[C@@H]1CCCN1C(=O)c1cccc(-c2ccccc2OC)c1 | ? | . | / | / | .[12.5 µM] | .
Cc1ccc(C(=O)NC2CCCN(c3cc(-c4ccccc4)[nH]n3)C2)cn1 (stereo not given) | ? | . | . | ? | . | ?
Clc1cnccc1CN1CCNc2cc(-c3ccccc3)ncc2C1 | ? | . | . | 28µM | . | ?
CS(=O)(=O)NC1CCN(c2ccc3nnc(C4CC4)n3n2)CC1 | . | / | / | / | / | .
O=[S+]([O-])(NCC1CN(Cc2ccc(O)cc2)CC12CN(c1ccccc1)C2)c1ccccc1 (stereo not given) | ? | . | . | . | . | 17.8µM

Source: PubChem BioAssay (National Center for Advancing Translational Sciences (NCATS))
